Mcl-1 Bim block = human Bim-Mcl-1 interaction inhibition; inhibition, % at 10 µM; actives 0.1% (n = 190,000); Bead-based flow cytometry, Bim peptide-Mcl-1 binding; in the data active = inhibition above about 40%;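 also: 0% = no compound tracer wells and 100% = peptide blocker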
Mcl1-Noxa inh = Mcl-1/Noxa interaction inhibition | AID 1022 | TR-FRET Mcl-1/Noxa peptide binding, 2 h | actives 1.5% (n = 220,000) | inhibition, % at 21.7 µM | Q07820;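 active = compounds that cut the protein-peptide binding signal by more than 50% relative to plate controls in a single-dose test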;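 also: His-tagged Mcl-1 with rhodamine Noxa BH3 peptide and terbium anti-His antibody; 0% = Mcl-1 plus Noxa peptide wells and 100% = peptide-only wells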
MCL1-BIM inh = MCL1-BIM-BH3 interaction inhibition (human) | actives 0.68% (n = 320,000) | GST-MCL1 / FITC-Bim-BH3 fluorescence polarization | inhibition, % at 10.9 µM;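 active = inhibition above the mean inhibition of all tested compounds plus 3 SD, set per campaign, cut at about 40% in these data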;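 also: 0% = DMSO wells and 100% = unlabeled Bim-BH3 peptide control; higher means more loss of mP so more displacement of Bim peptide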
GLD-1 RNA inh = GLD-1-TGE RNA interaction inhibition (C. elegans); purified GLD-1 + fluorescein TGE RNA, fluorescence polarization; actives 0.44% (n = 320,000); Q17339; inhibition, % at 5.96 µM;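 active = percent inhibition above a per-plate cutoff, the plate mean of test compounds plus 3 SD, cut at about 30% in these data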;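 also: 0% = DMSO wells with GLD-1 and probe and 100% = wells lacking GLD-1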
Target sequence (Q17339 whole entry, looked up): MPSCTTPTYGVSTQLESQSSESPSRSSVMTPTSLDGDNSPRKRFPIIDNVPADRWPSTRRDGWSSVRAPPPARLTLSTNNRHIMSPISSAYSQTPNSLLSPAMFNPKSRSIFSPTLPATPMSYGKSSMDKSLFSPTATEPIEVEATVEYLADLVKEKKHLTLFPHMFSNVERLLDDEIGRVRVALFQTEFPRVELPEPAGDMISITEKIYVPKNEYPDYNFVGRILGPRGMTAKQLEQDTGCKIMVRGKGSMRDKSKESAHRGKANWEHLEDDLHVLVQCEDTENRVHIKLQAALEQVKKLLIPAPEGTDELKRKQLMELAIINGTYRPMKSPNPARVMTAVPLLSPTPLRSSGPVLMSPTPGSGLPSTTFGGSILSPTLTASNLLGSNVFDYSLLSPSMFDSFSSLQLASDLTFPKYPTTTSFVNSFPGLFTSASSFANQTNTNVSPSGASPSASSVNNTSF
Mcl1-Bid inh = disrupts binding of human Mcl-1 to Bid peptide; TR-FRET Mcl-1/Bid-Dy647 peptide binding, 1536-well; AID 1021; actives 0.97% (n = 220,000); Q07820; inhibition, % at 21.7 µM;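 active = compounds that cut the binding signal by more than half at the single screening dose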;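 also: His-tagged Mcl-1 with europium anti-His antibody binding Bid BH3 peptide; 0% = Mcl-1 plus peptide wells and 100% = peptide-only wells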
BCLXL inh = Bcl-xL (human) inhibition | inhibition, % at 10.9 µM | GST-Bcl-xL / FITC-Bim BH3 peptide fluorescence polarization | actives 0.7% (n = 320,000);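 active = inhibition above the mean of all tested compounds plus 3 SD, cutoff set per campaign, cut at about 30% in these data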;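 also: 0% = DMSO wells and 100% = unlabeled Bim-BH3 peptide competitor; inhibitors lower millipolarization by displacing the labeled peptide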
Numbers without * were called inactive; · = no result shown. Rows were chosen to be rich in hits. Some 2.3% of all compounds tested hit in one or more screens of this group.

SMILES | Mcl-1 Bim block | Mcl1-Noxa inh | MCL1-BIM inh | GLD-1 RNA inh | Mcl1-Bid inh | BCLXL inh
N#CC1(NC(=O)COC(=O)c2cc(O)c3ccccc3c2O)CCCCC1 | · | · | 40* | 10 | · | 31*
Cc1cccc2nc(CSc3nc4ccc([N+](=O)[O-])cc4[nH]3)c(Br)n12 | -4 | 60* | -5 | -3 | -41 | -12
Cc1ccccc1NC(=O)Cc1nnc(SCC(=O)NC2CCCCC2)n1C | · | · | 5 | -5 | · | 3
CCN(c1ccccc1)S(=O)(=O)c1ccc2[nH]cc(C(=O)N3CCOCC3)c(=O)c2c1 | 0 | -1 | 4 | -6 | 57* | 4
Oc1[nH]c2ccccc2c1N=Nc1ccccc1 | · | 5 | 21 | 70* | -12 | 41*
COc1ccc(NC(=O)/C(C#N)=C/c2ccc(Br)o2)cc1 | 0 | 58* | 25 | 3 | -31 | 5
O=C(c1ccc(F)cc1)N1CCN(Cc2ccccc2Br)CC1 | -9 | 1 | 0 | 0 | 60* | 9
CCN(CC)C(=O)c1c(C)[nH]c(=S)c(C#N)c1-c1ccco1 | -1 | 59* | 8 | 8 | -83 | 12
O=C1CSC(=S)N1c1ccc(F)cc1 | · | · | 7 | -7 | · | -7
COc1cccc(CN2CCN(Cc3cc(OC)c(OC)cc3OC)CC2)c1 | · | · | 5 | 0 | · | 6
CC(C)N(Cc1ccccc1)C(=O)CN1C(=O)NC2(CCOc3ccccc32)C1=O (stereo not drawn) | · | · | · | 4 | · | ·
CC1CN(C(=O)N2c3ccccc3Sc3ccccc32)C(C)CC1=O (stereo not drawn) | -2 | 70* | 4 | 0 | -18 | 6
Oc1ccc(/C=N/Nc2ccnc3cc(Cl)ccc23)c(O)c1 | · | 88* | 16 | -43 | 57* | 0
CC1(C)CC(=O)C(C=Nc2ccc(O)c(N=CC3=C(O)CC(C)(C)CC3=O)c2)=C(O)C1 | 0 | 20 | 17 | 1 | -32 | 16
O=C(CNc1ccccc1)NN=C1CCCC1 | -2 | 16 | 9 | -4 | -30 | -2
COc1cccc2c(=O)c(SC(F)(F)C(F)C(F)(F)F)c(C)[nH]c12 (stereo not drawn) | 0 | 14 | 8 | 6 | -4 | 1
COc1ccc2cc3c(N)nn(C(=O)c4ccccc4[N+](=O)[O-])c3nc2c1 | 0 | 27 | 4 | 6 | -5 | 8
CSCCC(NC(=O)COc1ccccc1)C(=O)N1CCOCC1 (stereo not drawn) | · | · | 2 | -1 | · | 1
O=C(CCCC(=O)Nc1ccccc1Br)N/N=C/c1c(F)cccc1Cl | · | · | -2 | 2 | · | 4
O=C(Nc1ccc(N2CCCC2)c(Cl)c1)c1ccc([N+](=O)[O-])o1 | -6 | 59* | · | · | -45 | ·
CC(C)(C)c1nc2ccccc2c2nnc(SCC(=O)Nc3nc4ccccc4s3)n12 | 2 | 26 | -3 | 8 | 71* | -1
Cc1cc(=O)[nH]c(SCC(=O)Nc2ccc(C(=O)O)cc2)n1 | 0 | 17 | -3 | 6 | 5 | -3
O=C(NCc1ccco1)c1cc2c(s1)CSC2 | -1 | 79* | 37 | 2 | -24 | 21
CCOC(=O)c1c2c3c(cccc3[nH]c1=O)C(=O)c1ccccc1-2 | 18 | 8 | 47* | 21 | -10 | 54*
COc1ccc(N(CC(=O)NCc2ccc(F)cc2)C(=O)c2snc(C(N)=O)c2N)cc1 | · | · | 2 | -2 | · | 1
SMILES | Mcl-1 Bim block | Mcl1-Noxa inh | MCL1-BIM inh | GLD-1 RNA inh | Mcl1-Bid inh | BCLXL inh
COc1cc2cc3c(N)c(C(=O)NCc4ccco4)sc3nc2cc1OC | 2 | 57* | 9 | 9 | -18 | 16
O=C(Nc1cnn(C23CC4CC(CC(C4)C2)C3)c1)c1cnn2c(C(F)(F)F)cc(-c3ccco3)nc12 | 0 | 31 | -2 | 0 | 79* | 5
CCCCn1c(=O)[nH]c(=O)c2c1nc(-c1ccc(-c3ccccc3Br)o1)n2CC | -3 | 55* | 5 | -10 | -6 | -5
CCCCCC1CC(CC#CCN2CCOCC2)C(=O)O1 (stereo not drawn) | 0 | -1 | 15 | -2 | 51* | 11
CCC(C(=O)OCC(=O)N(C)c1c(N)n(Cc2ccccc2)c(=O)[nH]c1=O)c1ccccc1 (stereo not drawn) | · | · | 0 | 5 | · | 3
CCOCCn1c(=NC(=O)CSCC(=O)Nc2cc(C)on2)sc2cc(OC)ccc21 | · | · | -3 | -4 | · | 0
O=C(Nc1cccc(/C=C/c2nc3ccccc3c(=O)[nH]2)c1)c1ccccc1Cl | · | -3 | 4 | 0 | 10 | 1
CC(=O)N1CCN(C(=O)COC(=O)/C=C/c2ccc(C(F)(F)F)cc2)CC1 | · | · | · | 1 | · | ·
Cc1ccc2[nH]c3c(c2c1)CN(C(=O)CN1c2ccc(F)cc2CCC1C)CC3 (stereo not drawn) | 2 | 11 | -13 | 3 | -32 | -3
O=C1CSC(c2cccnc2)N1c1ccc(Cl)cc1 (stereo not drawn) | 0 | 0 | 1 | 7 | 79* | -1
Cc1ccc2[nH]c(=O)c(CN(Cc3cccnc3)Cc3nnnn3CC3CCCO3)cc2c1 (stereo not drawn) | · | 1 | 3 | 11 | -32 | 3
COc1cc(/C=N/NC(=O)c2cc(-c3ccccc3Cl)nc3ccccc23)cc(OC)c1O | · | · | 3 | 2 | · | -2
O=C(NN1C(=O)/C(=C/c2ccc(O)c([N+](=O)[O-])c2)SC1=S)c1ccccc1Cl | 2 | 32 | -32 | -35 | 0 | -20
Cc1ccc(S(=O)(=O)NN2C(=O)/C(=C/c3cccn3C)SC2=S)cc1 | 6 | 54* | -78 | -87 | -20 | -48
O=C(NCCc1ccccc1F)C1CCCN1S(=O)(=O)c1ccc2ccccc2c1 (stereo not drawn) | -3 | 14 | 1 | 2 | 10 | 40*
C=CCN1C(c2ccccc2)=CS/C1=C(/C#N)c1nnc(N2CCOCC2)n1-c1ccccc1 | -7 | 21 | 1 | 3 | -29 | 2
CCc1nnc(NC(=O)CCC(=O)NC2CC2)s1 | · | · | -3 | 1 | · | 5
O=C(CCCN1C(=O)c2ccccc2C1=O)NCCCn1ccnc1 | -1 | 19 | 3 | 0 | 82* | 10
CN1CCc2c(sc3c2C(=O)NC(c2cccs2)N3)C1 (stereo not drawn) | 0 | 11 | 33 | -31 | -18 | 32*
Cc1ccc(C(=O)NC(C(=O)OCc2cn3cc(Cl)ccc3n2)C(C)C)cc1 (stereo not drawn) | · | · | 0 | 3 | · | 0
Cn1c(=O)c2c(nc(Cc3ccc(N)cc3)n2C)n(C)c1=O | · | 12 | -4 | 6 | 98* | -4
O=C(c1ccccc1)C(O)c1ccccc1 (stereo not drawn) | · | · | 3 | 0 | · | 4
CCOC(=O)CC1CCCCN1C(=O)c1cc(COc2cccc3cnccc23)on1 (stereo not drawn) | · | · | 5 | -1 | · | 6

Source: PubChem
